# Assay outcomes as filed in PubChem BioAssay.
# Pf growth 96h – P. falciparum growth inhibition at 96 hour, primary screen for plastid delayed-death inhibitors | P. falciparum luciferase reporter growth, 96 h | Potency, µM (titrated, usually from 28.7 µM), for inactives: at the top dose activity change, negative = inhibition, most hits filed as inhibitors | actives 6.9% (n = 320,000) | AID 504834
#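 Two-generation exposure (96 h) targets delayed-death phenotype. Reporter parasites carrying integrated firefly luciferase, in red cells at 2% hematocrit and 0.05% parasitemia final, kept at 37 C, 5% CO2; luminescence loss indicates inhibition.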
# Vaccinia mCherry – vaccinia inhibition (mCherry reporter). Vaccinia virus mCherry reporter infection, fluorescence. Potency, µM (doses to about 36.5 µM), inactives show top-dose activity change, negative = inhibition, actives largely listed as inhibitors. actives 0.63% (n = 310,000). AID 720579; calls by dose curve; tested in A549 cells; also: nearly all actives have a fitted effect of over 35% in size
# AMA1-RON2 inh – inhibitors of Plasmodium falciparum AMA1-RON2 interaction. actives 0.2% (n = 360,000). AlphaScreen AMA1-biotinylated RON2 peptide binding. Potency, µM (titrated, usually from 58.2 µM), for the others: top-dose activity change, negative = inhibition, most hits filed as inhibitors;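 also: 0% = vehicle wells and -100% = peptide control; nearly all actives have a fitted effect of over 45% in size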
#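 AMA1 (3D7) with his tag at 25 nM final met compounds first, then biotinylated RON2 peptide at 25 nM; detection used donor plus acceptor beads, 10 µg/mL apiece, read by AlphaScreen after 30 min at room temperature.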
# Pf growth 48h – P. falciparum growth inhibition at 48 hours (one generation); P. falciparum luciferase growth in erythrocytes, 48 h; Potency, µM (top dose mostly 28.7 µM), without a hit: at the highest dose activity change, negative = inhibition, most hits filed as inhibitors; AID 504832; actives 5.9% (n = 310,000)
#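 Cell-based growth assay: transgenic P. falciparum expressing firefly luciferase, cultured in red cells within RPMI 1640 containing 0.5% w/v Albumax, 24 mM bicarbonate and gentamycin. A drop in luciferase activity indicates inhibition.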
# VACV Venus inh – vaccinia inhibition (Venus reporter) | Vaccinia virus Venus reporter expression, fluorescence | Potency, µM (doses to about 36.5 µM), without a hit: at the top dose activity change, negative = inhibition, most hits filed as inhibitors | actives 0.46% (n = 330,000) | AID 720580; calls by dose curve; tested in A549 cells; also: nearly all actives have a fitted effect of over 30% in size
# Numbers without * were called inactive; i = inactive; ? = inconclusive; . = no result shown. Most compounds without a hit are left out; they make up all but 8.7% or so of the library. Unless noted, calls follow the shape of the dose curve; as a rule, active = well fitted curve in the direction sought with a large enough effect; inconclusive = small, poorly fitted or top-dose-only effect, or another doubt; inactive = no such curve, though single readings can be large; an effect the other way counts as inactive or inconclusive. Unless noted, % is scaled to controls: 0 for no effect and ±100 for the full control effect; potency is read from the fitted curve at half-maximal effect.
SMILES,Pf growth 96h,Vaccinia mCherry,AMA1-RON2 inh,Pf growth 48h,VACV Venus inh
CCN(CC)c1cc(C)c(C#N)c2nc3ccccc3n12,?,-9%,19%,5.9µM*,-12%
O=C1Nc2ccccc2N(O)N1c1ccc(Cl)cc1,30%,i,-2%,22%,-10%
CCOC(=O)c1c(NC(=O)Cn2nc([N+](=O)[O-])c(Br)c2C)sc2c1CCC(C)C2 (stereo not given),0.013µM*,.,-8%,-27%,.
CCOc1ccc(-c2cc(C(=O)NCc3ccc(OC)cc3)c3c(-c4ccc(F)cc4)[nH]nc3n2)cc1,.,2%,.,.,4%
CCC(=O)Nc1c(OC(=O)CC)ccc2c(C)cc(=O)oc12,3.7µM*,8%,-3%,-9%,-7%
O=C(OCc1cc(=O)oc2cc(O)ccc12)c1cc(S(=O)(=O)N2CCOCC2)ccc1F,3%,-13%,-1%,28%,-15%
CCOc1ccc(CCNC(=O)c2cn(-c3ccc(OC)cc3)c(=O)c3ccccc23)cc1OCC,.,-16%,.,.,-10%
CCCN(C(=O)Cn1c(=O)oc2cc(Cl)ccc21)c1ccc(C(C)C)cc1,.,-10%,.,.,-9%
CCOC(=O)c1c(C)oc2c(Cl)cc(NS(=O)(=O)c3ccc(Cl)c(C)c3)cc12,.,-15%,.,.,-3%
c1ccc(-c2nc(-c3cnc4ccccc4n3)cs2)cc1,.,-15%,.,.,-10%
COc1cc(CN2CC=C(c3ccc(F)cc3)CC2)cc(OC)c1,-104%,.,-11%,-4%,.
COc1ccc2c(c1)-c1nc(NC(=O)c3cc(Cl)ccc3OC)sc1CC2,.,10µM*,.,.,10µM*
COc1ccc(C)cc1-n1c(SCC(=O)Nc2cc(C)on2)nc2sc(C)c(C)c2c1=O,33%,-13%,9%,9.3µM*,-12%
Cc1cccc(OCC(=O)Nc2ccc(N3CCN(C(=O)c4ccco4)CC3)cc2)c1,4%,?,-8%,9.3µM*,?
Cc1ccc(N2CC(C(=O)Nc3ccc(N(C)C)cc3)CC2=O)cc1C (stereo not given),8.3µM*,.,3%,5%,.
CC(CCc1ccccc1)NC(=O)CSc1n[nH]c(-c2ccc(F)cc2)n1 (stereo not given),.,-27%,.,.,-29%
CCOC(=O)C1=C(CN2CCC(C)CC2)NC(=O)NC1c1ccc(F)cc1 (stereo not given),.,5%,.,.,3%
CC(C)(C)c1ccc(C(=O)OCC(=O)NC2CC2)cc1,?,?,1%,9.3µM*,-7%
O=C(CSc1nnc(CCc2nc3ccccc3[nH]2)n1-c1ccccc1)NCc1ccco1,?,.,-1%,-15%,.
Cc1ccc(C(=O)NN2C(=O)C3C4C=CC(C4)[C@@H]3C2=O)cc1 (stereo not given in full),82%,.,6%,1.9µM*,.
OCCNCc1cc(Br)ccc1OCc1ccccc1,-9%,-28%,-21%,-29%,-11%
COC(=O)c1ccc(NC(=O)CCN2CCCCC2)cc1,1.5µM*,.,-18%,-10%,-24%
COc1ccc(/C=C/C2=CC(C)(C)NC(=S)N2)cc1,9.3µM*,-17%,35%,?,-9%
O=C(CSc1nnc(CN2CCOCC2)n1-c1ccc(Cl)cc1)N1CCc2ccccc21,.,.,0%,.,-22%
Cc1ccc(N(C(=O)CNC(=O)c2ccco2)C(C(=O)NC2CCCCC2)c2cccnc2)cc1C (stereo not given),?,-8%,6%,?,1%
SMILES,Pf growth 96h,Vaccinia mCherry,AMA1-RON2 inh,Pf growth 48h,VACV Venus inh
C=CCN(c1ccccc1OC)S(=O)(=O)c1ccc(Cl)c(C(=O)Nc2ccc(N3CCOCC3)cc2)c1,4.1µM*,-17%,-29%,5.9µM*,-15%
COC(=O)C1=CN(Cc2ccccc2)C=C(C(=O)OC)C1c1ccc(O)c(OC)c1,240%,.,8%,13µM*,.
COCCN(CCOC)C(=O)C1CCN(c2ccc(S(=O)(=O)N3CCOCC3)cc2[N+](=O)[O-])CC1,?,-12%,88%,?,-5%
CCCC(CCC)=NNc1ccc(S(=O)(=O)Nc2ccccc2OC)cc1[N+](=O)[O-],?,-7%,?,?,-11%
CN1CCN(CCc2nc3cc(NC(=O)COc4ccc(Cl)cc4)ccc3n2C)CC1,9.3µM*,-17%,33%,?,-25%
COc1ccc(-n2c(/C=C(\C)O)nc(=O)c3c(C)cc(C)nc32)cc1,.,-18%,18%,0.83µM*,-10%
CCNc1nc(NCC)n2c(SCC(=O)Nc3ccccc3)nnc2n1,?,i,14%,-20%,-11%
CCc1c(C)sc(NC(=O)c2cc3nc(-c4ccc(OC)cc4)cc(C(F)(F)F)n3n2)c1C(=O)OC,.,-8%,.,.,3%
C=C(C)COc1ccc2c(C)c(CC(=O)N3C[C@H]4C[C@@H](C3)c3cccc(=O)n3C4)c(=O)oc2c1,?,-1%,-3%,?,0%
Cc1sc2ncnc(N3CCC(C(=O)Nc4ccc(Cl)c(Cl)c4)CC3)c2c1C,?,.,25%,13µM*,.
CC(C)Cn1cnc2c1c(=O)n(CC(=O)Nc1ccc3c(c1)OCO3)c(=O)n2Cc1ccccc1,10µM*,-28%,?,9.3µM*,-20%
CCc1nnc(NC(=O)c2ccc(S(=O)(=O)N3CCCc4ccccc43)cc2)o1,.,-29%,-1%,7.4µM*,-27%
Cc1ccc(C#CC[N+]2(CC#Cc3ccc(C)cc3)CCCCC2)cc1,?,.,5%,0.59µM*,.
COc1ccccc1NC(=S)NNC(=O)c1nn(C)c(C)c1Cl,13%,-13%,-9%,.,-6%
C[n+]1c2n(c3ccccc31)N=C(c1ccc(Cl)cc1)CS2,17%,.,100%,-23%,.
CCOC(=O)CS(=O)(=O)c1nc(-c2ccc(F)cc2)cc(C(F)(F)F)n1,.,.,-4%,5%,10µM*
CC(C)(C)OC(=O)N1CCC(c2c(C(=O)NC3CCN(Cc4ccccc4)CC3)cnn2-c2cccc(F)c2)CC1,.,-23%,.,.,-19%
CC(C(=O)OCC(=O)c1ccc(Br)cc1)N1C(=O)C2C3C=CC(C3)C2C1=O (stereo not given),-2%,i,1%,27%,-2%
CC(=O)c1c(C)[nH]c(C(=O)Nc2ccc(F)c(F)c2F)c1C,?,i,-23%,13µM*,-19%
CCC(CC)NC(=O)Nc1cccc(C)c1C,i,.,-9%,40%,.
CCN(CC)C(=O)c1c(-c2ccccc2)c(-c2ccccc2)nn(C)c1=O,.,4%,.,.,-1%
CC(Sc1cn(CCNC(=O)c2ccccc2F)c2ccccc12)c1ccccc1 (stereo not given),.,-15%,.,.,-13%
COC(=O)C1=C(C)N(CCc2cc(OC)c(OC)c(OC)c2)C(=O)N[C@H]1c1ccc(Br)cc1,10µM*,.,.,13µM*,.
